Screening results as filed in PubChem BioAssay.
Rows were chosen to be rich in hits. Some 2.7% of all compounds tested hit in one or more screens of this group.
CF NFkB block = blocks PAF-induced NF-kB reporter in cystic fibrosis cells. KKLEB NF-kB-GFP reporter, GFP fluorescence overnight. inhibition, % at 5 µM. actives 0.86% (n = 360,000). AID 588850;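 active = at least 50% inhibition at 5 µM, scaled per plate between neutral and stimulator controls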;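 note: PAF is a Pseudomonas aeruginosa culture filtrate used as stimulus; plate controls were PAF-stimulated DMSO wells for no effect and unstimulated DMSO wells for full effect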
TRPM1 prom inh = reduces MITF-dependent TRPM1 promoter luciferase signal | AID 488899 | actives 0.83% (n = 330,000) | SK-MEL-5 TRPM1 promoter luciferase, 24 h | inhibition, % at 12.5 µM;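 active = mean inhibition across replicates of 60% or more, whatever share of single replicates reaches that level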
Shn3 inh set2 = Schnurri-3 reporter inhibition in Clone20 osteoblasts; Clone20 osteoblast Shn3 3'UTR firefly luciferase, 24 h; inhibition, % at 12.5 µM; actives 0.52% (n = 360,000);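 active = mean inhibition of at least 75% with every replicate also reaching 75%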;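 note: 0% = median of neutral control wells and 100% = pilot-screen positive control compound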
KKLEB cytotox = counter-screen for CF NF-kB inhibitors: cytotoxicity | actives 0.36% (n = 360,000) | KKLEB CF airway cells viability, ATPlite luminescence, overnight; active compounds read low; cells stimulated with P. aeruginosa culture filtrate | activity change (cytotoxicity), % at 5 µM;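 active = corrected activity change at or below -50% at 5 µM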
HIF-2a block = inhibitors of HIF-2a. 786-0 RCC cells HIF-2a reporter, luciferase luminescence, overnight. inhibition, % at 18.8 µM. actives 0.72% (n = 360,000);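 active = inhibition of the luminescence signal of 40% or more relative to plate controls, in a single-dose primary screen at 18.75 µM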
Peg3 prom inh = inhibitors of Peg3 promoter. actives 1.7% (n = 360,000). inhibition, % at 20 µM. AID 588405. HeLa PEG-Prom luciferase reporter, luminescence, overnight;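 active = inhibition of at least 50% at 20 µM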
Mdm2 MdmX conf = confirmation of inhibitors of human Mdm2/MdmX interaction, set 2. SaOS-2 split-luciferase Mdm2/MdmX complementation, luminescence. inhibition, % at 8 µM. shares compounds with HIF-2a block. actives 99% (n = 740). AID 504601;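 active = mean inhibition of the luminescence signal across two replicates at or above 26 percent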
Target sequence (O15151 whole entry, looked up): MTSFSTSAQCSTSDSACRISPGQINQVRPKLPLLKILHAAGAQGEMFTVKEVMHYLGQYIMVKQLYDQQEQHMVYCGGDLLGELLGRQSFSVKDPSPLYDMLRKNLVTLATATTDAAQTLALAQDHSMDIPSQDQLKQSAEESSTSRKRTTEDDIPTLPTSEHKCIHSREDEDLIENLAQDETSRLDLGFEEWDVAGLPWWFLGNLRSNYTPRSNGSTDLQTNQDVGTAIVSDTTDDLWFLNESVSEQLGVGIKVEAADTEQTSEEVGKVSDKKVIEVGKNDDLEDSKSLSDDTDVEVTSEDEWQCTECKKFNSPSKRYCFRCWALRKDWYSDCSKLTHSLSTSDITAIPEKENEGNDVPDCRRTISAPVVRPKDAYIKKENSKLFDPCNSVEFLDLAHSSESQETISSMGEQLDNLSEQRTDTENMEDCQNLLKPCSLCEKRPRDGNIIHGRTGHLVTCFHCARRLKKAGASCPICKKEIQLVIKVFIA
Target sequence (Q00987 whole entry, looked up): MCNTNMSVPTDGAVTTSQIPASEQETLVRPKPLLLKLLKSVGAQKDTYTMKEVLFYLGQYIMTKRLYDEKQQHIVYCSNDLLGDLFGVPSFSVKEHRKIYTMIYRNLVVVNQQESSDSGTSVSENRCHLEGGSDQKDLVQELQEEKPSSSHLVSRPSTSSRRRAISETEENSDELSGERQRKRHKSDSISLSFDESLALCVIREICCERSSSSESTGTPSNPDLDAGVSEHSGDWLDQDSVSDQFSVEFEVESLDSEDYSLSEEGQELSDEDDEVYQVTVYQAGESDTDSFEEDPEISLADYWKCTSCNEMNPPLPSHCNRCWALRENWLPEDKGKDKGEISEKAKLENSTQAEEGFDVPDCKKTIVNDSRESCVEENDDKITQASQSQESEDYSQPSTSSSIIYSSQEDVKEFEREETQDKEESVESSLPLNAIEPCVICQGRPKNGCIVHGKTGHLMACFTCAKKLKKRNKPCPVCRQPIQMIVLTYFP
HIF-2a inh conf = HIF-2a inhibition, single concentration confirmation. actives 56% (n = 1,800). shares compounds with HIF-2a block. inhibition, % at 18.8 µM. 786-0 RCC cells, HIF-2a luciferase reporter luminescence, overnight;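 active = mean inhibition across four replicates of at least 40 percent at the single tested concentration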
HIF-1a counter = HIF-1a inhibition counter-screen for HIF-2a hits; shares compounds with HIF-2a block; MiaPaCa-2 HIF-1a luciferase reporter, desferoxamine, overnight; inhibition, % at 18.8 µM; actives 72% (n = 1,800); AID 651589;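 active = mean inhibition of the reporter signal across four replicates at the single tested dose of 50% or more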
Active calls of the source: *; . = no result shown.

SMILES	CF NFkB block	TRPM1 prom inh	Shn3 inh set2	KKLEB cytotox	HIF-2a block	Peg3 prom inh	HIF-2a inh conf	HIF-1a counter	others
CCc1ccc(C(=O)Cn2ncc(Cl)c(Cl)c2=O)cc1	84*	57	43	-68*	96*	31	-19	104*	Mdm2 MdmX conf=103*
Cc1ccc(C(=O)N/C(=C\c2ccc(-c3ccc(Cl)cc3)o2)C(=O)NCCCN(C)C)cc1	23	86*	1	-20	15	103*	.	.	Mdm2 MdmX conf=103*
Cc1ccc(-c2noc(COC(=O)c3ccco3)n2)cc1	14	-73	-47	2	-93	-75	.	.
CC(=O)Nc1ncnc2c1c(-c1ccc(Cl)cc1)nn2C(C)(C)C	38	5	34	-16	48*	28	43*	49
O=C(O)CCC(=O)Nc1ccc(SSc2ccc(NC(=O)CCC(=O)O)cc2)cc1	9	1	11	-21	2	3	.	.
COc1ccc([N+](=O)[O-])c(S(=O)(=O)c2ccc(Cl)cc2)n1	102*	71*	94*	-47	60*	105*	75*	62*	Mdm2 MdmX conf=103*
COC(=O)CC1(c2ccccc2)C(=O)c2ccccc2C1=O	9	-3	2	3	10	7	.	.
Cc1ccc(-c2nc3ncccc3o2)cc1NC(=O)c1ccc([N+](=O)[O-])o1	11	82*	-37	1	54*	57*	-7	102*
Cc1ccc(N2Cc3ccccc3C2=S)cc1	-7	-67	-61	-4	84*	-270	-218	-74
NC(=O)c1sc2nc3c(c(-c4cccs4)c2c1N)CCCCC3	91*	-1	-5	-51*	34	14	.	.	Mdm2 MdmX conf=95*
Cc1ccc(S(=O)(=O)N2CCN(C(=O)COC(=O)c3cncc(Br)c3)CC2)c(C)c1	30	3	14	-16	-6	14	.	.
Cc1coc2cc3oc(=O)c(CC(=O)N[C@@H](CC(C)C)C(=O)O)c(C)c3cc12	5	-9	-4	-8	46*	4	-2	-3
COC(=O)c1[nH]c2ccc(Br)cc2c1NC(=O)CN1CCN(C2CCCCC2)CC1	-7	86*	-5	-11	68*	104*	9	104*	Mdm2 MdmX conf=103*
CC(C)(C)OC(=O)n1cc(/C=N/NC(=O)c2ccco2)c2ccccc21	-12	-26	-34	2	-113	-121	.	.
Cc1cccc(N/C=C/c2onc(C)c2[N+](=O)[O-])c1	-6	-65	-46	7	-225	-182	.	.
O=C(CCN1C(=O)/C(=C/c2ccccc2)SC1=S)NCCc1ccc(O)cc1	-3	-5	-21	-4	25	95*	.	.	Mdm2 MdmX conf=102*
Cc1ccc(NC(=O)c2cc(N3C(=O)C=CC3=O)ccc2N2CCOCC2)cc1Cl	30	78*	76	-9	48*	93*	68*	31
CCOc1ccc(CCNC(=O)COc2cccc(-n3cnnn3)c2)cc1OCC	-9	-2	6	12	2	-6	.	.
N#Cc1c(Nc2cccc(F)c2)sc2c(O)cc(=O)[nH]c12	-1	-2	9	9	13	13	.	.
CCCOc1cc(C)c(S(=O)(=O)NCc2cccs2)cc1C	-4	.	-6	1	-7	13	.	.
COc1ccc(Nc2oc(COc3ccc(Cl)cc3)nc2C#N)cc1	-3	27	19	-9	50*	47	34	51*
CC(C)c1ccc(NC(=O)c2sccc2-n2cccc2)cc1	3	-12	1	0	-170	-161	.	.
COC(=O)c1cc(=O)n(-c2ccc(F)cc2)c(=Nc2ccc(F)cc2)s1	18	16	59	-15	53*	93*	66*	91*
N#C/C(=C\c1ccc([N+](=O)[O-])o1)c1nc2ccccc2[nH]1	.	.	.	.	.	.	.	.	Mdm2 MdmX conf=103*
COc1ccc(CN(C)C(=O)[C@H]2O[C@@H](n3cnc4c(N)ncnc43)[C@H](O)[C@@H]2O)cc1OC	-17	.	19	-5	17	5	.	.
SMILES	CF NFkB block	TRPM1 prom inh	Shn3 inh set2	KKLEB cytotox	HIF-2a block	Peg3 prom inh	HIF-2a inh conf	HIF-1a counter	others
CN1CCN(CC(=O)N2CCn3c4c(c5cc(C6CCCCC6)ccc53)CCCC42)CC1 (centres undefined)	22	65*	47	-20	3	105*	.	.	Mdm2 MdmX conf=103*
CN(C)S(=O)(=O)c1ccc(Cl)c(NC(=O)CNC2(C)CCS(=O)(=O)C2)c1 (centres undefined)	-8	-9	-11	4	16	5	.	.
COc1ccc(N2CC(NS(=O)(=O)c3cccs3)CC2=O)cc1 (centres undefined)	25	0	1	0	5	-6	.	.
COc1ccc(-c2cc3nc(-c4ccccc4)cc(N4CCCC(O)C4)n3n2)cc1 (centres undefined)	-6	-14	5	3	43*	46	-11	90*
CCOC(=O)C1CCCN(C(=O)COc2ccc(C(C)(C)C)cc2)CC1 (centres undefined)	-9	.	-1	5	47*	-18	58*	-27
CCN(CC)c1ccc(/C=N/NC(=O)c2ccc3nc[nH]c3c2)c(O)c1	12	58	92*	8	-35	21	.	.	Mdm2 MdmX conf=82*
CN(C1CCCCC1)C(CNS(=O)(=O)c1ccccc1)c1ccccc1 (centres undefined)	27	0	6	-17	1	-6	.	.
COc1ccc(-c2oc3c(OC)c(OC)c(OC)c(O)c3c(=O)c2OC)cc1OC	-9	.	20	-5	-5	42	.	.	Mdm2 MdmX conf=74*
C[C@]12C[C@H](O)[C@H]3[C@@H](CCC4=CC(=O)CC[C@@]43C)[C@@H]1CC[C@@H]2C(=O)CO	36	3	-1	23	18	1	.	.
N/C(=N\OC(=O)c1ccc2ccccc2c1)c1ccncc1	-7	-89	-15	4	-256	-265	.	.
O=[N+]([O-])/C=C/c1cn(Cc2ccccc2)c2ccccc12	-6	19	22	-8	43*	55*	71*	105*
